Among the data in PubChem BioAssay (EPA / NIEHS) are AC50 and outcome values, retold here.

Inconclusive results are not listed. Calls of active or inactive are those of the source. The calls were made as follows: active = hit-call score of the fitted dose curve at least 0.9, where 1 is the maximum; inconclusive = response in the unintended direction; inactive = score below 0.9.

Experiment [1] concerns the target Type-1 angiotensin II receptor (Homo sapiens) (UniProt P30556). Put plainly: NVS_GPCR_hAT1: NovaScreen (NVS) G Protein-Coupled Receptor Assay for human Angiotensin II receptor type 1 (AT1) (AID 2283263). A digest of the protocol:
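Membranes from KAN-TS cells; radioligand competitive displacement, 3 h, filtration and scintillation counting. Single-point duplicate screen at 25 uM, then concentration-response up to 50 uM for hits; loss of signal fitted versus DMSO.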

In experiment [2] the target is human Endothelin Receptor Type A (ETA), EDNRA (gene 1909) (UniProt P25101). Put plainly: NVS_GPCR_hETA: NovaScreen (NVS) G Protein-Coupled Receptor Assay for human Endothelin Receptor Type A (ETA) (AID 2283265). A digest of the protocol:
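Cell-free radioligand displacement using SH-SY5Y-derived protein, 3 h incubation, filter-based scintillation counting. Primary screen in duplicate at 25 uM; actives then run in concentration-response up to 50 uM; loss of binding fitted versus DMSO.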

For experiment [3], the target named is human Endothelin Receptor Type B (ETB), EDNRB (gene 1910) (UniProt P24530). Nature of the experiment: NVS_GPCR_hETB: NovaScreen (NVS) G Protein-Coupled Receptor Assay for human Endothelin Receptor Type B (ETB) (AID 2283267). A digest of the protocol:
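Human astrocytoma cell membranes; radioligand competitive binding read by filter scintillation counting 4 hours after dosing. Single-concentration duplicate screen at 25 uM, then singleton concentration-response up to 50 uM; loss of signal versus DMSO.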

For experiment [4], the target named is human Leukotriene B4 Receptor 1 (LTB4-BLT1), LTB4R (gene 1241) (UniProt Q15722). Put plainly: NVS_GPCR_hLTB4_BLT1: NovaScreen (NVS) G Protein-Coupled Receptor Assay for human Leukotriene B4 Receptor 1 (LTB4-BLT1) (AID 2283271). As to the method:
NVS_GPCR_hLTB4_BLT1 is a biochemical, single-readout assay that uses extracted gene-proteins from Human neutrophils in a cell-free assay. Measurements were taken 1 hour after chemical dosing in a 48-well plate.NVS_GPCR_hLTB4_BLT1 is one of one assay component(s) measured or calculated from the NVS_GPCR_hLTB4_BLT1 assay. It is designed to make measurements of radioligand binding, a form of binding reporter, as detected with scintillation counting signals by Filter-based radiodetection technology.Data from the assay component NVS_GPCR_hLTB4_BLT1 was analyzed into 1 assay endpoint. This assay endpoint, NVS_GPCR_hLTB4_BLT1, was analyzed in the positive analysis fitting direction relative to DMSO as the negative control and baseline of activity. Using a type of binding reporter, loss-of-signal activity can be used to understand changes in the binding as they relate to the gene LTB4R. Furthermore, this assay endpoint can be referred to as a primary readout, because the performed assay has only produced 1 assay endpoint. To generalize the intended target to other relatable targets, this assay endpoint is annotated to the gpcr intended target family, where the subfamily is rhodopsin-like receptor. […]

Experiment [5] concerns the target human Neuropeptide Receptor Y1 (NPY1), NPY1R (gene 4886) (UniProt P25929). Put plainly: NVS_GPCR_hNPY1: NovaScreen (NVS) G Protein-Coupled Receptor Assay for human Neuropeptide Receptor Y1 (NPY1) (AID 2283276). A digest of the protocol:
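Cell-free radioligand binding using receptor extracted from SK-N-MC cells, 1 h incubation, filter-based scintillation counting. Primary screen single concentration 25 uM in duplicate; actives followed in concentration series. Loss of bound signal scored versus DMSO.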

Experiment [6] has as its target Neuropeptide Y receptor type 2 (Homo sapiens) (UniProt P49146). Put plainly: NVS_GPCR_hNPY2: NovaScreen (NVS) G Protein-Coupled Receptor Assay for human Neuropeptide Receptor Y2 (NPY2) (AID 2283277). A digest of the protocol: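 Radioligand binding on membranes extracted from SK-N-MC cells, cell-free, read 1 h after dosing by filter-based scintillation counting. Loss of signal vs DMSO. Primary screen in duplicate at 25 uM; actives followed up in concentration-response up to 50 uM.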

In experiment [7] the target is human Neurotensin Receptor (NTS), NTSR1 (gene 4923) (UniProt P30989). Put plainly: NVS_GPCR_hNTS: NovaScreen (NVS) G Protein-Coupled Receptor Assay for human Neurotensin Receptor (NTS) (AID 2283279). A digest of the protocol:
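Radioligand displacement on human NTSR1 protein from CHO cells, cell-free, 1 h, filter-based scintillation counting. Primary screen at 25 uM in duplicate; hits rerun in concentration-response up to 50 uM.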

Broadly, the AC50 is the midpoint of the concentration-response curve, whichever way the signal moves.

Chain of human Neurotensin Receptor (NTS), NTSR1 (gene 4923) (P30989 whole entry, looked up): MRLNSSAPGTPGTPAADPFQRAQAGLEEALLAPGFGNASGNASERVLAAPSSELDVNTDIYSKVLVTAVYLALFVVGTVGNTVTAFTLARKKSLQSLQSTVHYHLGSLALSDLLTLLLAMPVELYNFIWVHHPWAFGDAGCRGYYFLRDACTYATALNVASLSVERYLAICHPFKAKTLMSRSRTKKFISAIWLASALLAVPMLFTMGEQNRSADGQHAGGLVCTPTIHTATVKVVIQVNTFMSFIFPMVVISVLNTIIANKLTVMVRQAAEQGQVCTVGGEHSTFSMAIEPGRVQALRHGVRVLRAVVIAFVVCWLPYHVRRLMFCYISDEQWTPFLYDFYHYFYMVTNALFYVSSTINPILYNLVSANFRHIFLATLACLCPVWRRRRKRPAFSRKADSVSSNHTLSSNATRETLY
Chain of human Endothelin Receptor Type B (ETB), EDNRB (gene 1910) (P24530 whole entry, looked up): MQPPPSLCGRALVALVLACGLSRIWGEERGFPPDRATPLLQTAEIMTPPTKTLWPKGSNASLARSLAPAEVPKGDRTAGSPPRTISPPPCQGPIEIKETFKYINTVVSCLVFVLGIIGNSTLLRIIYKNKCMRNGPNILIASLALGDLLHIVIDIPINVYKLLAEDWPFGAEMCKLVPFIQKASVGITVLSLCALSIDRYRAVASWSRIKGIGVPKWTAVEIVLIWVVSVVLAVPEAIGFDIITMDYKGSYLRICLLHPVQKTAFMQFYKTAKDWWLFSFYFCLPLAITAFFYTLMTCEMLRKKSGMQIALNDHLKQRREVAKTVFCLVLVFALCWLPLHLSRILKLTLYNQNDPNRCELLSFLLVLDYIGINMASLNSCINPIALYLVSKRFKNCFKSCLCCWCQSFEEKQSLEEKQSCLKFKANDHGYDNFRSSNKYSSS
Chain of Type-1 angiotensin II receptor (Homo sapiens) (P30556 whole entry, looked up): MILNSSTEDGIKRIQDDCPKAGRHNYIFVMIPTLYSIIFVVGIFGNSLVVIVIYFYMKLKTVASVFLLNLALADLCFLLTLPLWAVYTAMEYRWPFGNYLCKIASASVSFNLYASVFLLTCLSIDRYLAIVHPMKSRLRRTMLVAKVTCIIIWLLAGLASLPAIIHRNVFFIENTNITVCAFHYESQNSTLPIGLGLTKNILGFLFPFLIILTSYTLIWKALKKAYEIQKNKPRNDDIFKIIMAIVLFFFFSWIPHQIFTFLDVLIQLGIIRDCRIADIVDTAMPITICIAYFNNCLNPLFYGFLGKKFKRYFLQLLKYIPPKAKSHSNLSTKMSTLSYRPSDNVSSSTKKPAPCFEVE
Chain of human Neuropeptide Receptor Y1 (NPY1), NPY1R (gene 4886) (P25929 whole entry, looked up): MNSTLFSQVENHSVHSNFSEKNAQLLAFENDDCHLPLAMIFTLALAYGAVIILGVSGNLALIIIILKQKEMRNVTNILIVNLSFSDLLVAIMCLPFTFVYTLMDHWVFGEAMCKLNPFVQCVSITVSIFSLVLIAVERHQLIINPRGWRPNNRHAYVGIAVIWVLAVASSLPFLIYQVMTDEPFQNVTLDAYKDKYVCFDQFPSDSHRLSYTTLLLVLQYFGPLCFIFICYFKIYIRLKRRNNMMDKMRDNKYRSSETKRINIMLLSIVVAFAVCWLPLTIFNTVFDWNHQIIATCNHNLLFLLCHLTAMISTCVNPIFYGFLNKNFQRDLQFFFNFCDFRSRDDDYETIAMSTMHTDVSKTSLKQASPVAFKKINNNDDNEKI
Chain of human Endothelin Receptor Type A (ETA), EDNRA (gene 1909) (P25101 whole entry, looked up): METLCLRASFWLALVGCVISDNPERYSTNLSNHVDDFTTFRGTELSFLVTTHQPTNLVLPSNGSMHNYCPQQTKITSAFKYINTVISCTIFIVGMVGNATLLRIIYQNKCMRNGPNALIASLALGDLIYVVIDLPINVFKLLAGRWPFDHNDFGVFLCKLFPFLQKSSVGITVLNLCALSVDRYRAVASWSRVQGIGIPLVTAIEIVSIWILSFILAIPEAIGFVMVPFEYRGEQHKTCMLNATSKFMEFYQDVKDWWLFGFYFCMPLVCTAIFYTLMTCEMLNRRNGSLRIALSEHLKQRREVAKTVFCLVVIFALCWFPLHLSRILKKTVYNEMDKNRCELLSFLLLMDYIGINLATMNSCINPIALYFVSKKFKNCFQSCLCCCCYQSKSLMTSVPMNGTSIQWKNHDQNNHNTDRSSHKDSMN
Chain of human Leukotriene B4 Receptor 1 (LTB4-BLT1), LTB4R (gene 1241) (Q15722 whole entry, looked up): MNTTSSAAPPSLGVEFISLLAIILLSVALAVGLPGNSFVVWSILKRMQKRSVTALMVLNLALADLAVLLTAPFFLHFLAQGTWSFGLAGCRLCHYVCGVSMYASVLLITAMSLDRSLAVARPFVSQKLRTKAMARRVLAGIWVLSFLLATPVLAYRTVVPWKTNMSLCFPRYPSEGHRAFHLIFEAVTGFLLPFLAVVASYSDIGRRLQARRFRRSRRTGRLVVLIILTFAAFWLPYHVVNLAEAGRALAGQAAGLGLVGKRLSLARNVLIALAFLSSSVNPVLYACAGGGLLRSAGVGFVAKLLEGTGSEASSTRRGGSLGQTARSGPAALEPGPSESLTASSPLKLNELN
Chain of Neuropeptide Y receptor type 2 (Homo sapiens) (P49146 whole entry, looked up): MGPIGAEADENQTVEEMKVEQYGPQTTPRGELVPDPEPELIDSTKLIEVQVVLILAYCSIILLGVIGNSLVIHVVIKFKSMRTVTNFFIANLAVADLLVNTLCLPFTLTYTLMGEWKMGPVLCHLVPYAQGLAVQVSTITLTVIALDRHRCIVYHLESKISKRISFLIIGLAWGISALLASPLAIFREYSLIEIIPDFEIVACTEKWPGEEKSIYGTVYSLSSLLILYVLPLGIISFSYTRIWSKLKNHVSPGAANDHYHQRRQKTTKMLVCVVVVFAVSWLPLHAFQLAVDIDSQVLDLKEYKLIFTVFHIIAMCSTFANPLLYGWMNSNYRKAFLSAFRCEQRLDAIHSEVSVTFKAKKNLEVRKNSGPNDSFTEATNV

`CCCCCCCCCCCCc1ccccc1S(=O)(=O)O`: the AC50 in experiment [1] is 8.83 µM (active). As for `O=C(O)Cc1cc(I)c(Oc2cc(I)c(O)c(I)c2)c(I)c1`, the compound was classed as inactive in experiment [1].

In the case of `CC(C)(C)c1ccc(O)c(C(C)(C)C)c1`, the compound was classed as inactive in experiment [2]. Regarding `N#C[C@@H]1CC(F)(F)CN1C(=O)CNC1CC2CCC(C1)N2c1ncccn1` (some centres not stated), the half-maximal activity concentration (AC50) in experiment [2] was 9.53 µM (active). On to `C#C[C@]1(O)CC[C@H]2[C@@H]3CCC4=CC(=O)CC[C@@H]4[C@H]3CC[C@@]21C`, for which the compound was classed as inactive in experiment [3]. On the same count and under the same terms, the value for `CC(=O)CC(C)(C)O` was “inactive”. In the case of `O=c1c(-c2ccc(O)cc2)coc2cc(O)ccc12`, the compound was classed as inactive in experiment [4]. With `CCCOc1sc(C(=O)N2CCC(c3cc(CN)ccc3F)CC2)c(C)c1Br`, in experiment [5], the AC50 is 13.5 µM (active). Take `Oc1cccc(O)c1`: the compound was called inactive in experiment [5].

Regarding `CCCCC(CC)COC(=O)CCCCC(=O)OCC(CC)CCCC` (configuration not stated), the outcome in experiment [6] was inactive.

In the case of `NC(=O)N(O)[C@@H]1C=C[C@H](Oc2cccc(Oc3ccc(F)cc3)c2)C1`, the half-maximal activity concentration (AC50) in experiment [7] is 8.13 µM (active). Same read-out and setting: the value for `CC(C)(C)CC(C)(C)c1ccc(O)c(-n2nc3ccccc3n2)c1` was 19.4 µM (active).
